The supplement of paper PMC8728848
The full list was thinned out, with the strongest signals kept by preference.

Key:
Test in all cases: glycan array binding signal (z-score within array); higher = stronger binding
Settings in all cases: glycan notation: IUPAC condensed, linker removed
[1] = target: Fuc(a1-2)Gal(b1-4)Glc
Procedure, shortened: (§1)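 Glycan array data were curated from 3228 arrays in the Consortium for Functional Glycomics database and kept only where the protein sequence was available. Glycan names were converted to IUPAC-condensed notation, and columns mapping to the same glycan were averaged. The binding signal is a within-array Z-score, averaged across arrays of the same protein sequence at different concentrations or buffers and across linkers. Negative Z-scores can be read as non-binding.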

[2] = target: Fuc(a1-2)[Gal(a1-3)]Gal(b1-4)Glc
Procedure, shortened: as §1

[3] = target: Fuc(a1-3)GlcNAc
Procedure, shortened: as §1

[4] = target: Fuc(a1-3)[Gal3S(b1-4)]GlcNAc
Procedure, shortened: as §1

[5] = target: Gal(a1-4)Gal(b1-4)Glc
Procedure, shortened: as §1

[6] = target: Gal(b1-3)Gal(b1-4)GlcNAc
Procedure, shortened: as §1

[7] = target: Gal(b1-3)GlcNAc(b1-2)Man(a1-3)[Gal(b1-3)GlcNAc(b1-2)Man(a1-6)]Man(b1-4)GlcNAc(b1-4)GlcNAc
Procedure, shortened: as §1

[8] = target: Gal(b1-4)GalNAc(b1-3)[Fuc(a1-2)]Gal(b1-4)GlcNAc
Procedure, shortened: as §1

[9] = target: Gal(b1-4)GlcNAc(b1-2)Man(a1-3)[Gal(b1-4)GlcNAc(b1-2)Man(a1-6)]Man(b1-4)GlcNAc(b1-4)GlcNAc
Procedure, shortened: as §1

[10] = target: Gal3S(b1-4)GlcNAc
Procedure, shortened: as §1

[11] = target: Gal3S4S(b1-4)GlcNAc
Procedure, shortened: as §1

[12] = target: Glc(a1-6)Glc(a1-6)Glc
Procedure, shortened: as §1

[13] = target: GlcA(b1-3)GlcNAc
Procedure, shortened: as §1

[14] = target: GlcNAc(b1-3)[GlcNAc(b1-6)]Gal(b1-4)GlcNAc
Procedure, shortened: as §1

[15] = target: GlcNAc(b1-3)[GlcNAc(b1-6)]GalNAc
Procedure, shortened: as §1

[16] = target: GlcNAc(b1-4)Gal(b1-4)GlcNAc
Procedure, shortened: as §1

[17] = target: Kdn(a2-3)Gal(b1-4)GlcNAc
Procedure, shortened: as §1

[18] = target: Man(a1-2)Man(a1-2)Man(a1-6)[Man(a1-3)]Man
Procedure, shortened: as §1

[19] = target: Man(a1-2)Man(a1-6)[Man(a1-3)]Man(a1-6)[Man(a1-2)Man(a1-2)Man(a1-3)]Man
Procedure, shortened: as §1

[20] = target: Neu5Ac(a2-3)Gal(b1-3)GlcNAc(b1-3)Gal(b1-3)GlcNAc
Procedure, shortened: as §1

[21] = target: Neu5Ac(a2-3)Gal(b1-4)GlcNAc(b1-3)Gal(b1-4)GlcNAc(b1-3)Gal(b1-4)GlcNAc
Procedure, shortened: as §1

[22] = target: Neu5Ac(a2-3)Gal(b1-4)GlcNAc(b1-3)Gal(b1-4)[Fuc(a1-3)]GlcNAc
Procedure, shortened: as §1

[23] = target: Neu5Ac(a2-3)Gal(b1-4)[Fuc(a1-3)]GlcNAc
Procedure, shortened: as §1

[24] = target: Neu5Ac(a2-3)Gal6S(b1-4)[Fuc(a1-3)]GlcNAc
Procedure, shortened: as §1

[25] = target: Neu5Ac(a2-6)Gal(b1-4)GlcNAc(b1-2)Man(a1-3)[Gal(b1-4)GlcNAc(b1-2)Man(a1-6)]Man(b1-4)GlcNAc(b1-4)GlcNAc
Procedure, shortened: as §1

[26] = target: Neu5Ac(a2-6)Gal(b1-4)GlcNAc(b1-2)Man(a1-3)[Neu5Ac(a2-6)Gal(b1-4)GlcNAc(b1-2)Man(a1-6)]Man(b1-4)GlcNAc(b1-4)GlcNAc
Procedure, shortened: as §1

[27] = target: Neu5Ac(a2-6)Gal(b1-4)GlcNAc(b1-3)Gal(b1-4)[Fuc(a1-3)]GlcNAc(b1-3)Gal(b1-4)[Fuc(a1-3)]GlcNAc
Procedure, shortened: as §1

[28] = target: Neu5Gc(a2-3)Gal(b1-3)[Fuc(a1-4)]GlcNAc
Procedure, shortened: as §1

B1: BDCA2 ex-domain (Homo sapiens) (protein)
chain: MASHHHHHHIEGRGLNDIFEAQKIEWHESLVPRGSCPTPWTSFQSSCYFISTGMQSWTKSQKNCSVMGADLVVINTREEQDFIIQNLKRNSSYFLGLSDPGGRRHWQWVDQTPYNENVTFWHSGEPNNLDERCAIINFRSSEEWGWNDIHCHVPQKSICKMKKIY
With B1 the “glycan array binding signal (z-score)” value [1] was -0.318, the “glycan array binding signal (z-score)” value [2] was -0.022 and the “glycan array binding signal (z-score)” value [3] was -0.3. The “glycan array binding signal (z-score)” value [4] was -0.204, the “glycan array binding signal (z-score)” value [5] was 0.336 and the “glycan array binding signal (z-score)” value [6] was -0.245. The “glycan array binding signal (z-score)” value [7] was 8.6, the “glycan array binding signal (z-score)” value [8] was -0.375 and the “glycan array binding signal (z-score)” value [9] was 13.2. For the same binder, the “glycan array binding signal (z-score)” value [10] was -0.181, the “glycan array binding signal (z-score)” value [11] was 1.81 and the “glycan array binding signal (z-score)” value [12] was -0.187. The “glycan array binding signal (z-score)” value [13] was -0.1, the “glycan array binding signal (z-score)” value [14] was -0.208 and the “glycan array binding signal (z-score)” value [15] was -0.347. The “glycan array binding signal (z-score)” value [16] was 0.139, the “glycan array binding signal (z-score)” value [17] was 0.619 and the “glycan array binding signal (z-score)” value [18] was -0.128. The “glycan array binding signal (z-score)” value [19] was -0.559, the “glycan array binding signal (z-score)” value [20] was -0.143 and the “glycan array binding signal (z-score)” value [21] was 1.33. The “glycan array binding signal (z-score)” value [22] was 0.601, the “glycan array binding signal (z-score)” value [23] was -0.385 and the “glycan array binding signal (z-score)” value [24] was -0.35. For the same binder, the “glycan array binding signal (z-score)” value [25] was 2.93, the “glycan array binding signal (z-score)” value [26] was -0.101 and the “glycan array binding signal (z-score)” value [27] was 0.319. For the same binder, the “glycan array binding signal (z-score)” value [28] was -0.317.
